Tau fluor cs: counter-screen for tau fibril formation inhibitors | tau K18 P301L Alexa594 fluorescence, heparin fibrillization | Potency, µM (doses to about 57.7 µM), without a hit: at the top dose activity change, negative = decrease | hit rate 0.93% among 280,000 | AID 1463; note: potency is the fitted concentration of half-maximal effect; % is set by controls: 0 for no effect and ±100 for the full control effect; nearly all actives have a fitted effect of over 55% in size
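Human tau K18 P301L (15 uM unlabeled, 0.24 uM Alexa 594-labeled) in 100 mM sodium acetate pH 7 with 20 uM heparin, 6 hr at 37 C. ThT 30 uM added, 1 hr ambient; Alexa 594 FP and total fluorescence read at 555/632 nm.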
CBFb RUNX1 block: CBF-beta/RUNX1 interaction disruption; 230,000 tested, under 10 active; AID 1477; Q01196+Q13951; AlphaScreen CBFb-His/RUNX1-biotin binding, biochemical; Potency, µM (highest dose often 59.8 µM), inactives show top-dose activity, negative = inhibition, most hits filed as inhibitors; note: % of control where 0% means no effect
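Read-out: AlphaScreen. Format: His-CBF-beta with biotinylated RUNX1 (30 nM each) preincubated 20 min, compound 15 min, Ni-chelate plus streptavidin beads 90 min; room temperature throughout.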
Tau fibril FP: tau fibrillization inhibition (FP); K18 P301L tau heparin fibrillization, Alexa594 FP, 6 h; AID 1468; Potency, µM (doses to about 57.7 µM), for inactives: top-dose activity, negative = inhibition, most hits filed as inhibitors; hit rate 0.39% among 280,000; P10636; note: potency is the fitted concentration of half-maximal effect; % is set by controls: 0 for no effect and ±100 for the full control effect; nearly all actives have a fitted effect of over 55% in size
Target sequence (P10636 561-689 P618L limits assumed): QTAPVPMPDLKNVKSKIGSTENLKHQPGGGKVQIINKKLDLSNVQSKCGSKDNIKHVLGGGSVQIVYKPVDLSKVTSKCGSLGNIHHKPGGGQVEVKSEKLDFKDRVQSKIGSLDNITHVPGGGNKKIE
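FP of Alexa 594-tau after heparin (20 uM) induction. Substrate: human K18 P301L, 15 uM unlabeled, 0.24 uM labeled. Buffer 100 mM sodium acetate pH 7. 6 hr, 37 C.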
Lamin A splicing: changes lamin A minigene splicing in HeLa cells. HeLa LMNA splicing GFP/RFP minigene ratio, 48 h. Potency, µM (highest dose often 46.1 µM), for the others: at the top dose ratio change, negative = inhibition, hits mostly inhibitors. hit rate 0.01% among 200,000; active = well fitted inhibition curve with a large enough effect in the signal ratio, with a control signal flat, not every such curve was filed as active; inconclusive = small, poorly fitted or top-dose-only effect, or effect the other way, or a change in a side signal; the % refers to the signal ratio; note: potency is the fitted concentration of half-maximal effect; % is set by controls: 0 for no effect and ±100 for the full control effect
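S3 HeLa cells stably expressing lamin A-EGFP splicing minigene plus DsRed2, 600 cells/well, 48 h compound exposure at 37C. Laser-scanning cytometry; analysed as GFP (500-530 nm)/RFP (575-640 nm) total intensity ratio; 0.5% DMSO vehicle.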
Tau fibril ThT: inhibitors of human tau fibril formation, thioflavin T binding; AID 1460; P10636; recombinant tau K18 P301L, heparin-induced fibrillization, ThT fluorescence; hit rate 2.1% among 270,000; Potency, µM (doses to about 57.4 µM), without a hit: at the top dose activity, negative = inhibition, actives largely listed as inhibitors; note: potency is the fitted concentration of half-maximal effect; % is set by controls: 0 for no effect and ±100 for the full control effect; nearly all actives have a fitted effect of over 55% in size
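Fibril formation assay: tau K18 P301L at 15 uM with trace Alexa 594 label, heparin inducer 20 uM, pH 7 sodium acetate buffer, 37 C for 6 hr; endpoint ThT signal.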
JMJD2E inh: JMJD2E (human) inhibition; JMJD2E catalytic domain, FDH-coupled NADH fluorescence (FDH is formaldehyde dehydrogenase); AID 2147; hit rate 1.6% among 230,000; Potency, µM (highest dose often 57.1 µM), for the others: at the highest dose activity change, negative = inhibition, most hits filed as inhibitors; B2RXH2; active = well fitted inhibition curve with a large enough effect, not every such curve was filed as active; inconclusive = small, poorly fitted or top-dose-only effect, or another doubt; inactive = no such curve, though single readings can be large or run the other way;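 note: potency is the fitted concentration of half-maximal effect; 0% = wells with enzyme and -100% = buffer wells without enzyme; nearly all actives have a fitted effect of over 50% in size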
Target sequence (B2RXH2 1-337 limits assumed): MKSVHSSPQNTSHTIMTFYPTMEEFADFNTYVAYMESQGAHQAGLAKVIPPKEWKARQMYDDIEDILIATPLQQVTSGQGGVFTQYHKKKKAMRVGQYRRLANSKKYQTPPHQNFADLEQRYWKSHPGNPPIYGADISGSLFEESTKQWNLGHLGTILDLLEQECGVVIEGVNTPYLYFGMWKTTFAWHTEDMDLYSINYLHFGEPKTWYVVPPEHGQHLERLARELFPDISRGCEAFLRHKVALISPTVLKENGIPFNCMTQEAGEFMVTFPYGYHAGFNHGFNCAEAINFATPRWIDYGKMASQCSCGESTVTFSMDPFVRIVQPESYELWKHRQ
Starred values were filed as active, the others as inactive; ? = inconclusive; / = not tested or not shown; [ ] = another dose, or the depositor's remark. In the library only some 3.2% were active in any assay of this set; here they are far more common. Unless noted, calls come from the whole dose curve; as a rule, active = well fitted curve in the direction sought with a large enough effect; inconclusive = small, poorly fitted or top-dose-only effect, or another doubt; inactive = no such curve, though single readings can be large; an effect the other way counts as inactive or inconclusive.

SMILES | Tau fluor cs | CBFb RUNX1 block | Tau fibril FP | Lamin A splicing | Tau fibril ThT | JMJD2E inh
O=C(O/N=C\c1ccc(N2CCCCC2)c([N+](=O)[O-])c1)c1ccc(Cl)cc1Cl | -24.6% | ? | -1.5% | 18.2% | 5.01µM* | 0.6%
S=C(NCCc1ccccc1)Nc1ccc(Cl)cc1 | ? | 9.4% | ? | -8.7% | -6.3% | 4.3%
CC(C)CSC1=NSC2=NC(=O)/C(=C\c3cccs3)C(=N)N12 | -2.3% | -11.8% | -3.1% | ? | -0.4% | 1.3%
O=C(NNC(=S)Nc1ccc(Cl)c(Cl)c1)c1cccc([N+](=O)[O-])c1 | 1.78µM*[quencher] | -14.4% | ? | / | / | -9.0%
O=c1c(/C=C(\O)c2ccc(F)cc2)nc2ccccc2n1-c1ccccc1 | -21.8% | -6.3% | -10.0% | ? | ? | 28.2µM*
C=CCN1C(=O)/C(=N/n2cnnc2)c2ccccc21 | -10.1% | 0.9% | -2.7% | ? | ? | 0.5%
O=C(/C=C/c1cccc([N+](=O)[O-])c1)NC(=S)Nc1ccccc1C(=O)O | -29.2% | -1.8% | ? | / | 17.8µM* | -3.7%
O=[N+]([O-])c1cc(S(=O)(=O)Nc2ccccc2)ccc1N1CCN(c2ccc(O)cc2)CC1 | -2.3% | 0.4% | 8.9% | ? | -5.9% | 3.1%
CCN1C(c2ccccc2)=C(c2ccccc2)S/C1=C/C=C1\SC(=S)N(C)C1=O | 3.16µM*[fluorescent] | ? | -7.4% | -0.7% | ? | 1.4%
O=[N+]([O-])/C(C(Cl)=C(Cl)Cl)=C(/Sc1ccccc1)N1CCCCC1 | -26.6% | 8.2% | ? | / | 22.4µM* | ?
COc1cn(CC(=O)Nc2cccc(C)c2)c(CN2CCCCC2)cc1=O | -3.8% | / | 5.2% | 1.8%[46 µM] | 2.6% | /
CC1=NOC(=O)/C1=C/c1ccc2c(c1)OCO2 | -8.6% | 1.4% | 0.6% | / | ? | ?
COc1ccccc1Nc1nc(NCC(C)C)nc(N)c1[N+](=O)[O-] | ? | -0.6% | -15.5% | / | ? | -6.5%
Cc1ccc(N2C(=O)C(CC(=O)Nc3ccccc3)N(CCC3=CCCCC3)C2=O)cc1 (stereo unspecified) | ? | / | -9.7% | / | 3.1% | /
CCOc1cc(CNc2ccc(N3CCCC3)cc2)cc(Cl)c1OC | ? | ? | 7.08µM* | ? | 3.55µM* | 15.8µM*
O=C(N/N=C/c1cc([N+](=O)[O-])ccc1O)c1ccc2c(c1)OCCO2 | -13.8% | ? | 11.8% | ? | ? | 25.1µM*
COc1ccc(-c2cc(-c3ccc(OC)c(OC)c3)n[nH]2)c(O)c1 | 15.8µM*[quencher] | -15.5% | 1.5% | -2.4% | -9.4% | ?
O=C(N/N=C/c1ccc(O)c([N+](=O)[O-])c1)c1ccncc1 | 4.3% | 1.9% | 7.8% | / | / | -21.0%
CCN(CC)c1ccc(/C=C/C(=O)C2C(=O)C=C(C)OC2=O)cc1 (stereo unspecified) | 6.31µM*[fluorescent] | -3.8% | ? | / | 3.16µM* | ?
O=C(NCc1ccccc1Cl)c1ccc(Cn2c(=O)c3cccn3c3cccnc32)cc1 | -11.8% | / | ? | / | 1.2% | /
CC1=C(C)/C(=N\OS(=O)(=O)c2ccccc2)C=CC1=O | ? | 3.2% | 15.8µM* | ? | 12.6µM* | 7.3%
Cc1ccc(-n2nnc(-c3nc(-c4cccs4)no3)c2N)c(C)c1 | 0.8% | / | -10.9% | / | 6.2% | /
COc1ccc(NC(=O)CSc2nc(-c3ccccc3)cc(-c3cc(OC)c(OC)c(OC)c3)c2C#N)c(OC)c1 | -19.6% | / | -9.7% | / | -7.0% | /
CC[C@H](C)[C@H](NC(=O)[C@H](Cc1ccc(O)cc1)NC(=O)[C@@H](NC(=O)[C@H](CCCNC(=N)N)NC(=O)[C@@H](N)CC(=O)O)C(C)C)C(=O)N[C@@H](Cc1cnc[nH]1)C(=O)N1CCC[C@H]1C(=O)N[C@@H](Cc1ccccc1)C(=O)N[C@@H](Cc1cnc[nH]1)C(=O)N[C@@H](CC(C)C)C(=O)N[C@@H](CC(C)C)C(=O)N[C@H](C(=O)N[C@@H](Cc1ccc(O)cc1)C(=O)N[C@@H](CO)C(=O)O)C(C)C | / | 4.1% | / | / | / | /
Cc1ccc(NC(=O)Cn2c(=O)n(-c3ccccc3)c(=O)c3ccc(C(=O)NCc4ccc5c(c4)OCO5)cc32)c(C)c1 | -9.2% | / | ? | / | 2.8% | /
COc1ccc(-c2nc(SCC(=O)Nc3ccc4c(c3)OCO4)c(-c3ccccc3)[nH]2)cc1 | 14.1µM*[quencher] | / | ? | / | -0.4% | /
COc1ccc2nc(NC(=O)c3nc(S(=O)(=O)Cc4ccc(C)cc4)ncc3Cl)sc2c1 | ? | / | -7.2% | / | 5.62µM* | /
